Data from the supplement of paper PMC6555819.

system: RXRa homodimer (NR concentration 180 nM); assay: PBM binding z-score (relative to random genomic background probes); higher = stronger binding; sequences stand for … in GC…GCGATTGACAGCGTAGAATGAAGG
Summary of the method: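 Regression normalization was applied to scanned fluorescence from custom Agilent 4×180K protein-binding microarrays. Before scanning, arrays were incubated 1 h with ligand-free nuclear receptor dimers, and binding was detected with antibodies against each partner (one per run). Binding z-scores use the random background probes as reference.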

Sequence | PBM binding z-score
GTACAAAGGTGAATAGGTCGTTGATGAGTAGGCG | 3.43
CGGCCAAGGTCAGAGAGGTCAGTGAATGCCGAGT | 6.21
TCTCGGAGGACACGAAGGTCAGAGCCTTCCAGAG | 2.04
CCAGACAGGTGAAAGGTAACTCAGTCTGGTACGC | 2.13
ATATGAAGGTTAGCTGGGGTCATTCAGACTAGGC | 6.06
CCAGACAGGTGAGAAGGTACCTCAGCCTCGATTA | 0.155
GTACCAAGGTGAATAGCTCGTTGATGAGTAGGCG | 0.453
AGACCAAGGTGATCGTGAGGTCGTTGATACTAAC | 1.37
TCTTGTAGGTCAACAGGAGGTTAAGAAAGATCGA | 4.53
CGTCCAAGGTCAAAGGTCTGTGAAGAGATGACGG | 6.84
GCTATTAGTTTAAAGGGCAACCGAATGATTCTCG | 1.05
ATCTCTAGGTAAAGTTCCGTGAAAGATCGATAGA | 0.0302
GTACCAAGGTGAATAGGTCGTTCATGAGTAGGCG | 1.99
CAAACTCGGTCACCGGAAGGTCAAAGTCCGCATG | 4.82
GCTGCTAGGTCAGGTCGGTCAGCTAACGGGTACG | 1.23
TCGAGTAGGTTACCAACGGGGCATTCAGCTTTCT | 0.733
CCTCGGAGGACACAAGGTCAGAGCTGTCCGCTTT | 2.07
CCTTACGGGTCACTCCAGGTTATAGCTTCGGAGT | 4.42
ATCTCTAGGTAAAGATTGTTCAGTGAATGCAAAT | -0.291
CGAGACAGGTGAGAAGGTAACTCAGCCTCGATTA | 0.212

Sequence | PBM binding z-score
ATCTCTAGGTAAAGATAGTTCCGTGAATGCAAAT | 0.0158
GCAGACAGGTGAAACGCAGTTAACTCAGGGTGGC | 0.577
CGTCCAAGGTCAAAGCTCAGTGAAGAGATGACGG | 5.49
CCTACTGGGCCATCAGGTCTTTGATATCAACGTT | -0.274
CGTACTGGGCCAAGGTCATTGATCAGTCAAAGCA | 3.05
AGAATGAGGTTACCAAAGATCATGGAAACGCTTG | 2.81
ATCTCTAGGTAGCCAAGTTCAGTGAATGCCGAAC | 0.0776
ATATGTAGGTTAAGGGTCATTCACGTTGGTTCGC | 6.15
TCTGCTAGGTCAACGATGGTCAGCTGATCTGCTA | 2.52
ACTATTACTTGACTTAGGGCAACCGATACGACGC | 0.745
CAAACTATGTCACGAAAGGTCAAAGTCGAATGAC | 6.73
CCGACTGGGGCAAAGGTTAACATACTCAGTACGA | 3.89
TCTTGTAGATCAATAGAGGTTAAGAGAGTGCGCT | 1.46
TAGCCTAGGTCAGATCGGGCCAGCATACGCTATA | 1.72
TCTTGTAGATCAAGCAGGTTAAGAGAGCCTGAGT | 0.168
AGATTGAGGTTATTAAGATCAGGGAATTGCGGTC | 1.44
ACTATTAGTTGTCTTAGGGCAACCGATACGACGC | 0.061
ATATGTAGGTTAGCTGGGGTCATTAAGACTAGGC | 5.15
TCTTGTAGATCAGCTGGTTAAGAAAGCTGGCCAA | -0.351
TGTCAAAGTTCAAAGGTAACGCAAGTATCCACAC | 7.38
